The whole screen tested about 65,000 compounds, of which about 2,100 (3.2%) showed an effect of 50% or more. The median lay at about -52%. For the sample, strong results were picked, then their nearest neighbours and some compounds at random.

This experiment relates to Plasmodium falciparum. Description: Screen against P. falciparum Asexual Blood Stage (ABS), at 5uM. The format is functional, Dd2. Particulars: tested at 5 uM.
For the compound `Nc1ncccc1CN1C[C@H]2OC(=O)N(Cc3ccccn3)[C@H]2C1`, the INHIBITION is -117%.
To `Cn1cccc1CNCC1CCCn2cc(C(C)(C)C)nc21` (configuration not stated) belongs 75.7%.
On to `Cc1cc(CN2CCc3nc(-c4ccncc4)nc(O)c3CC2)c(C)s1`, for which the INHIBITION is reported as 91%.
Regarding `Cc1ccc(CN2CC[C@H]3[C@H]2CC(=O)N3c2cccnc2)o1`, the INHIBITION is listed as -38.1%.
As to `c1cc(CN2CCCC23CCCN(Cc2ccoc2)C3)ccn1` (configuration not stated), the INHIBITION is -105%.
To `CC(C)(C)c1nc(CNC2CCCN(c3cccnn3)C2)no1` (configuration not stated) belongs 83%; to `CN1[C@@H]2CC[C@H]1CN(C(=O)c1ccc(-c3ccccc3)[nH]1)CC2`, 79.7%.
For `c1cncc(COCC2CC[C@H]3[C@H]2OCCN3Cc2ccoc2)c1` (some centres not stated), the INHIBITION was found to be -12.2%.
As for `Cc1n[nH]c2c1C(c1ccc(F)cc1)SCC(=O)N2` (configuration not stated), the INHIBITION was -4.37%.
To `CO[C@@H]1CCN(Cc2cccs2)[C@@H]2CN(Cc3ccncc3)C[C@@H]21` belongs 53.8%; to `CO[C@H]1CCN(Cc2cccs2)[C@@H]2CN(Cc3ccncc3)C[C@H]12`, 61.5%.
To `O=C(C[C@@H]1COC[C@H]2CN(Cc3cccnc3)C[C@@H]12)NCC1CC1` belongs -71.5%; to `CC(Cc1ccc(Cl)cc1)N(C)C(=O)NCCS(C)(=O)=O` (configuration not stated), -65.7%.
Then `CCN1C[C@@H]2CN(c3cc(OC)ncn3)CCC[C@]2(C(=O)O)C1`, with -22%; and `Cc1cccc(C)c1Nc1noc2c1CN(C(=O)c1c[nH]nc1C)CC2`, with 93%; and `Cc1ccc(NC(=O)CNC(C)Cc2ccsc2)cc1F` (configuration not stated), with 22.9%.
Consider `CCS(=O)(=O)N1CCN(C)c2ncccc2C1`, for which the INHIBITION amounted to -45.7%.
Turning to `O=C(Cc1csc(-c2ncccn2)n1)N1CCN2CCCCC2C1` (configuration not stated), the INHIBITION was determined as -23.4%.
To `COCCN1CCOCC12CCN(C(=O)c1cccnc1)CC2` belongs -95.8%; to `CC(=O)c1cc(CC(=O)N2CCN(CCOc3ccccc3)CC2)cs1`, 7.62%.
Consider `Cc1cc(CN2CCC(CNS(=O)(=O)c3ccccc3F)CC2)c(C)o1`, for which the INHIBITION is 79.2%.
With `Cc1cccnc1N1CC2(CCN(Cc3cnn(C)c3)C2)C1`, the INHIBITION turned out to be 23.4%.
Consider `O=C1N(Cc2cccc(F)c2F)CCCC1(O)CNCC1CCCCC1` (configuration not stated), for which the INHIBITION is 74.4%.
In the case of `Cc1cccc(C)c1Nc1noc2c1CN(C(=O)c1cn(C)cn1)CC2`, the INHIBITION stood at 88.3%.
To `CCC(NCc1ccccc1C)c1ccccc1OCC(=O)NC` (configuration not stated) belongs 80%; to `COCCN1CCC2(COCc3cnc(-c4ccccc4)nc32)C1` (configuration not stated), 31.2%; to `OCCN1CCOC2(CCCN(c3ncccn3)C2)C1` (configuration not stated), -14.1%.
In the case of `Cc1nc(CN2CCN(C(=O)COc3c(C)ccc(C)c3C)CC2)no1`, the INHIBITION is given as -66.3%.
To `CN(Cc1ccccn1)C1CCC[C@@H]2CN(CC3CC3)C[C@H]12` (some centres not stated) belongs 69.5%.
Take `Cc1nc(CN2CCCC3(CCN(c4cccnc4)C3=O)C2)cs1` (configuration not stated): the INHIBITION is given as -34.3%.
Then `Cc1ccc(CN2CCC3(CC2)CCN(Cc2ccoc2)CC3)cc1`, with 92.7%; and `CCNC(=O)C(C)NC(=O)c1cnc(-c2ccc(C)cc2C)s1` (configuration not stated), with 71.5%.
With `Cc1cn2c(n1)C(CNCC1=Cc3ccccc3OC1)CCC2` (configuration not stated), the INHIBITION turned out to be 79%.
Then `c1cnc(N2CC3(CCN(Cc4cccnc4)C3)C2)nc1`, with -85.5%; and `COCCNC(=O)[C@H]1C[C@@H]2CCN(Cc3ccncc3)C[C@H]2O1`, with -49.6%; and `COCCN1CCN(c2ccc(C)nn2)Cc2ccc(C)nc21`, with -54.8%.
Then `CN1CCC(N(Cc2ccco2)S(=O)(=O)c2cc(Br)ccc2Br)CC1`, with 76.2%; and `c1cncc(O[C@H]2CC[C@H]3[C@H]2OCCN3C2CCC2)c1`, with -27.2%; and `COc1ccc(-c2c(C)nn3c(=N)c(C#N)n[nH]c23)cc1OC`, with 87.8%.
To `CC[C@H]1CN2CC[C@H]1C[C@@H]2CNCc1ccc(OC)cc1` belongs 7%.
In the case of `Cc1ccc(C)c(OCCNC(=O)[C@@H]2CCCCN2)c1`, the INHIBITION is recorded as 79.4%.
Then `c1ccn2cc(CN3CCCC(c4ccn[nH]4)C3)nc2c1` (configuration not stated), with 89.1%; and `CN(C)[C@@H]1CN(C(=O)Cc2ccc(F)cc2)[C@@H]2CCCO[C@H]12`, with -29.9%; and `Cc1cnc(N2C[C@H]3CCN(CC4CC4)C[C@H]3C2)nc1`, with 65.5%.
Regarding `CN1CCCC1CCn1ccnc1-c1nc2ccccc2[nH]1` (configuration not stated), the INHIBITION worked out at 72.2%.
On to `CN(C)C[C@]12COC[C@H]1CN(Cc1ccccn1)C2`, for which the INHIBITION is on record as -39.8%.
Then `COCC(=O)NC[C@H]1C[C@@H]2CCN1C[C@@H]2c1cc(-c2cccs2)nn1C`, with -43.2%; and `c1cc(CO[C@H]2CC[C@H]3[C@H]2OCCN3Cc2nccs2)ccn1`, with -84.3%; and `Cc1nc(CN2CCOC3(CCCC3)C2)no1`, with -138%.
Then `Cc1ccc(CN2CC3(CCN(C(=O)c4cccnc4)C3)C2)o1`, with -143%.
`Cc1ccc(N2CC[C@@H]3[C@@H]2CCN3Cc2ccsc2)nn1`: the INHIBITION is listed as -103%.
With `CCOCC(O)CN1CCN(C(=O)Cc2ccc3c(c2)CCC3)CC1` (configuration not stated), the INHIBITION came out at 69.6%.
Then `C/C(=C\c1ccco1)CN(C)C(C)Cc1ccccn1` (configuration not stated), with -54.2%; and `CN1CCCC(c2cccc(-c3cccc(F)c3)n2)C1` (configuration not stated), with 74%; and `Cc1cc(CN2C[C@@H]3COC[C@]3(COCC(=O)N(C)C)C2)no1`, with -23%.
To `Cc1ccc(CN2CC[C@]3(C[C@H](OCc4ccccn4)CO3)C2)o1` belongs 22.1%; to `COc1cccc(OC)c1CNC(Cc1ccsc1)c1ccc(C)cn1` (configuration not stated), 92.5%; to `CNC(=O)c1ccc2c(c1)C1(CCN(CC(C)C)CC1)C(=O)N2`, -15.5%.
Then `c1cnc(N2CCO[C@H]3CN(CC4CCOCC4)C[C@H]32)nc1`, with -125%; and `CC(C)=CCN1CCN(C(=O)COc2ccccc2)[C@H]2CS(=O)(=O)C[C@H]21`, with -73.8%; and `O=C(O)[C@H]1CN(Cc2ccccc2)C[C@@H]1C(=O)c1ccccc1`, with -40.5%.
For `Cc1noc(C)c1CN1CC[C@@H]2O[C@@H](COCC(C)C)CC[C@@H]21`, the INHIBITION is -49.5%.
To `Cc1ccccc1CC(=O)N1C[C@@H]2CC[C@H]1CN(Cc1cccnc1)C2` belongs -11.4%; to `CCOC(=O)N1CCCC2(CCCNC2)C1` (configuration not stated), -33%; to `CN(C)C(=O)[C@H]1CC[C@@H]2[C@@H](CCN2Cc2ccccn2)O1`, -43.5%.
Then `CN1CCC(NCC(O)c2cccc(OCc3ccccc3)c2)CC1` (configuration not stated), with 90.7%; and `Cc1cc(N2CCC(NC(C)Cc3ccsc3)CC2)nc(C)n1` (configuration not stated), with 85.8%.
With `O=C(Cc1csc(-c2ccco2)n1)N1CCN(CCO)CC1`, the INHIBITION is recorded as -30.8%.
To `Cn1cc(CN2CCN(CC3(c4ccccc4)CC3)CC2)cn1` belongs 78.9%.
To `Cc1cccc(CN2CC[C@@H]3[C@@H]2CCN3C(=O)c2cc(C)on2)n1` belongs -95.7%; to `CC(=O)N1C[C@@H]2CN(Cc3cccnc3)CCO[C@@H]2C1`, -51.9%; to `Clc1ccc(-c2ccc(C3CNCCO3)nc2)cc1` (configuration not stated), 85.9%.
To `COc1cc(CNC(C)Cn2cccn2)cc(OC)c1` (configuration not stated) belongs -72.2%; to `O=C(Nc1cccc(F)c1)N1CCC(CO)(Nc2ccccc2)CC1`, -35.15%.
With `CCC1(CC)Cc2ccccc2-c2nc(CN(C)C)nc(O)c21`, the INHIBITION is given as 74.6%.
Then `CC(C)NC(=O)[C@H]1C[C@@H]2[C@@H](C1)OCCN2Cc1ccccn1`, with -84.2%; and `CC(C)C[C@H](N)COc1cccc(F)c1Oc1ccccc1`, with 70.9%.
In the case of `CSc1ccccc1C(=O)C1CCCN(Cc2ccccn2)C1` (configuration not stated), the INHIBITION was found to be -41.1%.
To `Cc1ccc2[nH]c(C3CCN(C)CC3)nc2c1` belongs -40.2%; to `CCC(O)(CNCc1cc[nH]n1)c1ccc(Br)cc1` (configuration not stated), 76.4%.
As to `c1ccc(C2CCN(c3ncnc4c3CCNC4)CC2)cc1`, the INHIBITION came out at 74.4%.
To `Cc1cc(N2CCC(NCCOc3ccccc3)CC2)nc(C)n1` belongs 75.1%; to `COCC1CC2(CCN(Cc3ccoc3)CC2)CN1C(C)C` (configuration not stated), 71.6%; to `Clc1cccc(C(NCc2ncc[nH]2)c2ccccn2)c1` (configuration not stated), 86.9%.
To `COc1c(C2SCC(=O)Nc3[nH]ncc32)cc2c(c1OC)OCO2` (configuration not stated) belongs -32.3%; to `c1c[nH]c2nc(C3CCCNC3)nc-2c1` (configuration not stated), -172%; to `O=C1CSC(c2ccncc2)c2c(n(C3CCOCC3)[nH]c2=O)N1` (configuration not stated), -84.2%.
Consider `COc1ccnc(CN2CCCC(CCc3ccccc3)C2)c1OC` (configuration not stated), for which the INHIBITION is 90.1%.
With `Cc1nc(NCC2CC2)nc2c1COCC21CCN(C)C1` (configuration not stated), the INHIBITION is on record as -73.6%.
In the case of `C[C@H]1CN2C[C@H](O)CC2CN1Cc1ccncc1` (some centres not stated), the INHIBITION is -85.4%.
Then `CC(=O)N1CCCC(c2ccc(N3CCN(C)CC3)cn2)C1` (configuration not stated), with -0.837%; and `NCC1(c2cccc(C(F)(F)F)c2)CCOCC1`, with 69.9%; and `C[C@H](N)Cn1nc(-c2cccs2)oc1=O`, with -106%.
To `O=C([C@H]1CN(Cc2ccncc2)C[C@H]2OCC[C@@H]12)N1CCCCO1` belongs -89.5%; to `CN1CCc2nc3c(c(N)c2C1)CCCN3C`, -7.55%; to `CC1CCCCN1C(=O)c1coc(COc2cccc3cnccc23)n1` (configuration not stated), 86.5%.
As for `CN1C[C@H]2N(c3ncccn3)CCC[C@@]2(C(=O)NCC2CC2)C1`, the INHIBITION was -48.6%.
For `CN(C)CCn1nc(C2CCN(Cc3ccccc3)C2)c2cccnc21` (configuration not stated), the INHIBITION came to 71.9%.
To `COc1ccccc1C(C)(C)NCc1ccc(C)o1` belongs 77.9%.
In the case of `COCc1cn(C[C@H]2CC3CCN2C[C@@H]3C(=O)Nc2ccccc2)nn1` (some centres not stated), the INHIBITION is reported as -106%.
For the compound `Fc1ccc(CN2CCC3(CC2)CCN(Cc2nccs2)CC3)cc1`, the INHIBITION is 86.6%.
Consider `Cc1noc(C)c1CN1CC[C@H]2O[C@@H](C(=O)N3CCCC3)CC[C@H]21`, for which the INHIBITION is -58.1%.

Values taken from ChEMBL document CHEMBL4513216, “Probing the Open Global Health Chemical Diversity Library for Multistage-Active Starting Points for Next-Generation Antimalarials” (ACS Infect Dis, 2020).
